# In PubChem BioAssay (NCATS):
# Records with an inconclusive call do not appear. Where a call stands in place of a potency, no number is given. Active and inactive are the calls of the source. Calls follow the shape of the full dose curve; tested in HEK293 reporter line.
# Test: qHTS for Inhibitors of the Functional Ribonucleoprotein Complex (vRNP) of Lassa (LASV) Arenavirus: LASV Primary Screen - GLuc reporter signal (AID 1347082); also: nearly all actives have a fitted effect of over 60% in size
# Conditions: LASV minigenome vRNP, Gaussia luciferase reporter; series mostly up to 57.5 µM
# Potency is read from the fitted curve at half-maximal effect.
row,Compound,Potency
1,CC1(C)CCC[C@@]2(C)C1CC[C@@](C)(O)[C@@H]2CC[C@@](C)(O)C1CO1 (stereo not given in full),inactive
2,C[C@]12CC[C@H]3C(=CCc4cc(O)ccc43)[C@@H]1CCC2=O,inactive
3,C[C@]12CC[C@@H]3c4ccc(O)cc4CC[C@H]3[C@H]1C[C@@H](O)[C@H]2O,inactive
4,Cn1cc(C2=C(c3ccc(Cl)cc3Cl)C(=O)NC2=O)c2ccccc21,inactive
5,COc1ccc(-c2cc(=O)c3c(OC)c(OC)c(OC)c(OC)c3o2)cc1,inactive
6,CC(=O)O[C@@]12CO[C@H]1C[C@H](O)[C@@]1(C)C(=O)[C@H](O)C3=C(C)[C@@H](OC(=O)C(O)[C@@H](NC(=O)OC(C)(C)C)c4ccccc4)C[C@@](O)([C@@H](OC(=O)c4ccccc4)[C@@H]21)C3(C)C (stereo not given in full),inactive
7,O=C1NC(=O)C(=Cc2ccc(-c3ccc(F)cc3O)o2)S1,inactive
8,Nc1ncn([C@@H]2O[C@H](CO)[C@@H](O)[C@@H]2O)c(=O)n1,inactive
9,Cc1nc(NC(=O)N2CCC[C@@H]2C(N)=O)sc1-c1csc(C(C)(C)C)n1,inactive
10,Cc1nccc2c1[nH]c1ccc(Br)cc12,inactive
11,COc1cc2c(Nc3ccc(Cl)c(Cl)c3F)ncnc2cc1OCC1C[C@@H]2CN(C)C[C@H]2C1,8.63 µM (active)
12,Nn1nnc2ccccc21,inactive
13,OC1c2ccccc2N=C2CCCN21 (stereo not given),inactive
14,COc1cc(O)c2c(=O)c(-c3ccc(O[C@@H]4O[C@H](CO)[C@@H](O)[C@H](O)[C@H]4O)cc3)coc2c1,inactive
15,COc1cc2c(cc1OC)C(C)N(Cc1ccc3c(c1)OCO3)CC2 (stereo not given),inactive
16,C[C@@]1(C2CCCC2)Cc2cc(OCC(=O)O)c(Cl)c(Cl)c2C1=O,inactive
17,O=C(C=Cc1ccccc1O)c1ccccc1O,inactive
18,Cc1ccc([C@@H]2O[C@H](CO)[C@@H](O)[C@H](O)[C@@H]2O)cc1Cc1ccc(-c2ccc(F)cc2)s1,inactive
19,C=C1C[C@H](OC(=O)C(C)(O)CCl)C2C(=C)C(=O)O[C@@H]2C2C1C[C@H](O)[C@]2(O)CCl (stereo not given in full),inactive
20,CCc1ccc(/C=C2/SC(=S)NC2=O)cc1,inactive

row,Compound,Potency
1,COc1ccc(Cc2ccc(NC(N)=O)cc2)cc1-c1cccc(Cl)c1,inactive
2,COc1cc2c(cc1OC)-c1cc3cc(OC)c(OC)cc3c(=O)n1CC2,inactive
3,COc1cc(C(=O)O[C@H]2C/C(C)=C/CC[C@@]3(C)O[C@@H]3[C@H](O)[C@@H]2C(C)C)cc(OC)c1OC,inactive
4,Nc1ccc(S(=O)(=O)Nc2ncccn2)cc1,inactive
5,N#CNC(=NCCCCCCOc1ccc(Cl)cc1)Nc1ccncc1,0.0343 µM (active)
6,O=C1c2c(O)cc(O)cc2OC(c2ccc(O)c(O)c2)C1O (stereo not given),inactive
7,COc1cc2c3cc1Oc1c(OC)c(OC)cc4c1[C@H](Cc1ccc(cc1)Oc1cc(ccc1O)C[C@H]3N(C)CC2)N(C)CC4,inactive
8,C[C@H](NC(=O)C(C#N)=Cc1cccc(Br)n1)c1ccccc1,inactive
9,NC/C=C\C(=O)O,inactive
10,CC=C(C(=CC)c1ccc(O)cc1)c1ccc(O)cc1,inactive
11,O=C1NC(=O)C(=Cc2ccc(-c3ccc(F)cc3)o2)S1,inactive
12,CN1CCc2c(c3ccccc3n2Cc2ccc(C(=O)NO)cc2)C1,inactive
13,CCN(CC)CCCCNc1ncc2c(n1)N(C)C(=O)N(c1c(Cl)c(OC)cc(OC)c1Cl)C2,34.3 µM (active)
14,CC=CC(C)=CC(C)C(=O)CC(O)CC1CC(=O)NC(=O)C1 (stereo not given),inactive
15,OCC1OC(n2cnc3c(NCc4ccccc4O)ncnc32)C(O)C1O (stereo not given),inactive
16,Oc1ccc2c(c1)OCC1(O)Cc3cc(O)c(O)cc3C21 (stereo not given),inactive
17,C=CC(=O)Nc1cc(NC(=O)c2ccc(C)c(NC(=O)c3ccno3)c2)cc(C(F)(F)F)c1,inactive
18,CC/C=C\[C@H](O)[C@H](O)C1=C(C)C(=O)[C@]2(O1)C(=O)N[C@@](OC)(C(=O)c1ccccc1)C2O (stereo not given in full),inactive
19,NS(=O)(=O)OC[C@@H]1C[C@@H](n2ccc3c(N[C@H]4CCc5ccccc54)ncnc32)C[C@H]1O,inactive
20,CCCCOP(=O)(O)OCCCC,inactive
